# Data as given in the supplement of paper PMC12282887.
# ± gives the standard deviation of the averaged measurements.
# Key:
# Experiment in all cases: promoter activity interaction Z-score (Lux/OD deviation from empty-vector control); higher = stronger promoter induction by the compound
# [1] = system: E. coli BW25113 acrABp lux reporter
# Summary of the method: (§1)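 E. coli BW25113, as wild type or one of three single-gene deletion strains, carried low-copy luxCDABE promoter reporters and grew in 40 µl LB Lennox in 384-well plates at 37°C, with OD600 and luminescence read every 30 min for 12 h. Each compound was run at four 1:2 dilutions in biological duplicates, integration spanned 0–8 h for wild type and 1–9 h for deletion strains, and wells under 10% of the median growth value were dropped. The score is the Z-transformed residual of growth-normalised luminescence fitted against a control.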
# [2] = system: E. coli BW25113 micFp lux reporter
# Summary of the method: as §1
# [3] = system: E. coli BW25113 ompFp lux reporter
# Summary of the method: as §1
# [4] = system: E. coli BW25113 robp lux reporter
# Summary of the method: as §1
# [5] = system: E. coli BW25113 soxSp lux reporter
# Summary of the method: as §1
# [6] = system: E. coli BW25113 tolCp lux reporter
# Summary of the method: as §1
# [7] = 0.056 µg/ml, genetic background: wild type
# [8] = 0.056 µg/ml, genetic background: ΔmarA
# [9] = 0.056 µg/ml, genetic background: Δrob
# [10] = 0.056 µg/ml, genetic background: ΔsoxS
# [11] = 0.11 µg/ml, genetic background: wild type
# [12] = 0.11 µg/ml, genetic background: ΔmarA
# [13] = 0.11 µg/ml, genetic background: Δrob
# [14] = 0.11 µg/ml, genetic background: ΔsoxS
# [15] = 0.22 µg/ml, genetic background: wild type
# [16] = 0.22 µg/ml, genetic background: ΔmarA
# [17] = 0.22 µg/ml, genetic background: Δrob
# [18] = 0.22 µg/ml, genetic background: ΔsoxS
# [19] = 0.44 µg/ml, genetic background: wild type
# [20] = 0.44 µg/ml, genetic background: ΔmarA
# [21] = 0.44 µg/ml, genetic background: Δrob
# [22] = 0.44 µg/ml, genetic background: ΔsoxS
smiles,measurement,setting,value
CN(C)[C@@H]1C(O)=C(C(N)=O)C(=O)[C@@]2(O)C(O)=C3C(=O)c4c(O)cccc4[C@@](C)(O)[C@H]3C[C@@H]12 [Tetracycline],promoter activity interaction Z-score,[1]; [7],0.26 ± 0.44
same,promoter activity interaction Z-score,[1]; [8],0.996 ± 0.81
same,promoter activity interaction Z-score,[1]; [9],-0.021 ± 0.06
same,promoter activity interaction Z-score,[1]; [10],-0.156 ± 0.057
same,promoter activity interaction Z-score,[1]; [11],0.439 ± 0.11
same,promoter activity interaction Z-score,[1]; [12],0.363 ± 1.1
same,promoter activity interaction Z-score,[1]; [13],0.655 ± 0.19
same,promoter activity interaction Z-score,[1]; [14],0.643 ± 0.026
same,promoter activity interaction Z-score,[1]; [15],1.07 ± 0.24
same,promoter activity interaction Z-score,[1]; [16],-0.35 ± 0.28
same,promoter activity interaction Z-score,[1]; [17],1.78 ± 0.42
same,promoter activity interaction Z-score,[1]; [18],1.59 ± 0.34
same,promoter activity interaction Z-score,[1]; [19],2.18 ± 0.16
same,promoter activity interaction Z-score,[1]; [20],-1.42 ± 0.33
same,promoter activity interaction Z-score,[1]; [21],5.96
same,promoter activity interaction Z-score,[1]; [22],-1.22
same,promoter activity interaction Z-score,[2]; [7],1.46 ± 0.49
same,promoter activity interaction Z-score,[2]; [8],0.0522 ± 0.015
same,promoter activity interaction Z-score,[2]; [9],-0.0785 ± 0.057
same,promoter activity interaction Z-score,[2]; [10],0.373 ± 0.06
same,promoter activity interaction Z-score,[2]; [11],2.61 ± 0.64
same,promoter activity interaction Z-score,[2]; [12],0.188 ± 0.14
same,promoter activity interaction Z-score,[2]; [13],0.177 ± 0.19
same,promoter activity interaction Z-score,[2]; [14],1.44 ± 0.23
same,promoter activity interaction Z-score,[2]; [15],3.37 ± 0.62
same,promoter activity interaction Z-score,[2]; [16],0.403 ± 0.2
same,promoter activity interaction Z-score,[2]; [17],0.131 ± 0.15
same,promoter activity interaction Z-score,[2]; [18],1.86 ± 0.2
same,promoter activity interaction Z-score,[2]; [19],0.313 ± 0.3
same,promoter activity interaction Z-score,[2]; [20],0.3 ± 0.28
same,promoter activity interaction Z-score,[2]; [21],-0.128 ± 0.088
same,promoter activity interaction Z-score,[2]; [22],-0.349 ± 0.37
same,promoter activity interaction Z-score,[3]; [7],1.85 ± 1.5
same,promoter activity interaction Z-score,[3]; [8],1.72 ± 1.3
same,promoter activity interaction Z-score,[3]; [9],1.96 ± 1.3
same,promoter activity interaction Z-score,[3]; [10],0.631 ± 0.11
same,promoter activity interaction Z-score,[3]; [11],2.68 ± 1
same,promoter activity interaction Z-score,[3]; [12],2.53 ± 0.79
same,promoter activity interaction Z-score,[3]; [13],2.36 ± 0.4
same,promoter activity interaction Z-score,[3]; [14],2.15 ± 1
same,promoter activity interaction Z-score,[3]; [15],1.98 ± 0.54
same,promoter activity interaction Z-score,[3]; [16],1.86 ± 0.28
same,promoter activity interaction Z-score,[3]; [17],1.26 ± 0.07
same,promoter activity interaction Z-score,[3]; [18],2.71 ± 0.19
same,promoter activity interaction Z-score,[3]; [19],-0.73 ± 0.18
same,promoter activity interaction Z-score,[3]; [20],-1.97 ± 1.1
same,promoter activity interaction Z-score,[3]; [22],-3.24
same,promoter activity interaction Z-score,[4]; [7],0.998 ± 1.4
same,promoter activity interaction Z-score,[4]; [8],0.179 ± 0.2
same,promoter activity interaction Z-score,[4]; [9],0.105 ± 0.73
same,promoter activity interaction Z-score,[4]; [10],-0.0139 ± 0.3
same,promoter activity interaction Z-score,[4]; [11],1.13 ± 0.42
same,promoter activity interaction Z-score,[4]; [12],-0.0571 ± 0.62
same,promoter activity interaction Z-score,[4]; [13],0.458 ± 0.4
same,promoter activity interaction Z-score,[4]; [14],0.51 ± 0.84
same,promoter activity interaction Z-score,[4]; [15],-0.261 ± 0.053
same,promoter activity interaction Z-score,[4]; [16],-0.985 ± 0.35
same,promoter activity interaction Z-score,[4]; [17],0.638 ± 0.37
same,promoter activity interaction Z-score,[4]; [18],0.945 ± 1.1
same,promoter activity interaction Z-score,[4]; [19],-1.59 ± 0.88
same,promoter activity interaction Z-score,[4]; [20],-2.19 ± 0.95
same,promoter activity interaction Z-score,[4]; [22],-2.66 ± 0.43
same,promoter activity interaction Z-score,[5]; [7],0.151 ± 0.19
same,promoter activity interaction Z-score,[5]; [8],0.0648 ± 0.063
same,promoter activity interaction Z-score,[5]; [9],-0.00055 ± 0.21
same,promoter activity interaction Z-score,[5]; [10],-0.162 ± 0.37
same,promoter activity interaction Z-score,[5]; [11],0.728 ± 0.037
same,promoter activity interaction Z-score,[5]; [12],0.346 ± 0.055
same,promoter activity interaction Z-score,[5]; [13],0.252 ± 0.33
same,promoter activity interaction Z-score,[5]; [14],0.493 ± 0.026
same,promoter activity interaction Z-score,[5]; [15],1.18 ± 0.3
same,promoter activity interaction Z-score,[5]; [16],0.609 ± 0.14
same,promoter activity interaction Z-score,[5]; [17],0.598 ± 0.38
same,promoter activity interaction Z-score,[5]; [18],1.26 ± 0.17
same,promoter activity interaction Z-score,[5]; [19],1.56 ± 0.18
same,promoter activity interaction Z-score,[5]; [20],1.47 ± 0.25
same,promoter activity interaction Z-score,[5]; [21],1.46 ± 1
same,promoter activity interaction Z-score,[5]; [22],0.966 ± 0.8
same,promoter activity interaction Z-score,[6]; [7],0.446 ± 0.25
same,promoter activity interaction Z-score,[6]; [8],0.201 ± 0.44
same,promoter activity interaction Z-score,[6]; [9],0.673 ± 1.5
same,promoter activity interaction Z-score,[6]; [10],-0.654 ± 0.27
same,promoter activity interaction Z-score,[6]; [11],1.04 ± 0.64
same,promoter activity interaction Z-score,[6]; [12],0.0643 ± 0.81
same,promoter activity interaction Z-score,[6]; [13],0.925 ± 0.084
same,promoter activity interaction Z-score,[6]; [14],-0.579 ± 0.46
same,promoter activity interaction Z-score,[6]; [15],1.19 ± 1.5
same,promoter activity interaction Z-score,[6]; [16],1.09 ± 0.74
same,promoter activity interaction Z-score,[6]; [17],1.09 ± 0.63
same,promoter activity interaction Z-score,[6]; [18],0.351 ± 1.5
same,promoter activity interaction Z-score,[6]; [19],-0.0424 ± 0.045
same,promoter activity interaction Z-score,[6]; [20],1.29 ± 2
same,promoter activity interaction Z-score,[6]; [21],1.15 ± 0.23
same,promoter activity interaction Z-score,[6]; [22],0.632 ± 1.4
